# Assay outcomes: PubChem BioAssay, National Center for Advancing Translational Sciences (NCATS)
# PLK1 PBD block: qHTS for Inhibitors of PLK1-PDB (polo-like kinase 1 - polo-box domain): Primary Screen. Serine/threonine-protein kinase PLK1 (Homo sapiens), P53350. Plk1 PBD binding of FITC phosphopeptide, fluorescence polarization. Potency, µM, most hits filed as inhibitors. hit rate 2.8% among 360,000; note: series mostly up to about 57 µM; nearly all actives have a fitted effect of over 65% in size
# TDP1 block: qHTS Assay for Inhibitors of Tyrosyl-DNA Phosphodiesterase (TDP1). Tyrosyl-DNA phosphodiesterase 1 (Homo sapiens), Q9NUW8. recombinant TDP1, AlphaScreen DNA substrate cleavage. Potency, µM (series often up to 130 µM), actives largely listed as inhibitors. hit rate 0.28% among 350,000. AID 485290, 2010; note: nearly all actives have a fitted effect of over 40% in size
#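 E. coli-derived human Tdp1, 1 nM final. Cpd preinc 15 min RT; substrate 15 nM final, 5 min RT; AS bead mix 10 ug/ml final, 10 min RT. Signal loss = tyrosine-FITC cleavage. No-enzyme wells = max signal.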
# VDR inhibitor: Inhibitors of the vitamin D receptor (VDR): qHTS. Vitamin D3 receptor (Homo sapiens), P11473. VDR-SRC2-3 peptide fluorescence polarization, 2 h. Potency, µM, hits mostly inhibitors. hit rate 0.93% among 400,000. AID 504847, 2011
#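 Fluorescence polarization assay of small-molecule disruption of VDR binding to coregulator peptide SRC2-3. Compounds and controls pin-transferred, then read after 2 h incubation at ambient room temperature.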
# S-ASM inh: Inhibitors of Secretory Acid Sphingomyelinase (S-ASM): qHTS. Sphingomyelin phosphodiesterase (Homo sapiens), P17405. placental ASM, HMU-PC fluorogenic substrate, 60 min. Potency, µM (series often up to 57.5 µM), actives largely listed as inhibitors. hit rate 0.006% among 340,000. AID 504937, 2011
# Target sequence (P17405 47-631 limits assumed): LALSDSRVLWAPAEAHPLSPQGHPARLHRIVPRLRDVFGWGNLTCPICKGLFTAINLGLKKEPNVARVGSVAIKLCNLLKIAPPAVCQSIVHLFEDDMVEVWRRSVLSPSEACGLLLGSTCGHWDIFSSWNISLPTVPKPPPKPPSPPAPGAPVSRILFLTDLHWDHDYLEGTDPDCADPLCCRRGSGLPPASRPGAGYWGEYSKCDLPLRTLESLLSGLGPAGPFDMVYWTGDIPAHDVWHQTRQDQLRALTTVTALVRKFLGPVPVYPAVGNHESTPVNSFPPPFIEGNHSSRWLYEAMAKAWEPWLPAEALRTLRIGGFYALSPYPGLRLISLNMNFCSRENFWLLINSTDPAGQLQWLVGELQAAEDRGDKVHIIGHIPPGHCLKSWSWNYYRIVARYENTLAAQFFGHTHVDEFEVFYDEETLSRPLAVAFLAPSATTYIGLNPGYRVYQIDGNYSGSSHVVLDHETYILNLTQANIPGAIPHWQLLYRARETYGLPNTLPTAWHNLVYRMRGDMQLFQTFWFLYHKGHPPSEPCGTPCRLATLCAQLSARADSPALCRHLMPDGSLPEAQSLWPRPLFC
#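 Fluorogenic HMU-PC substrate (9 uM final) is turned over by placental ASM in 60 min at 37 C after a 10 min compound preincubation. Reaction ended by alkaline stop (pH 10), with fluorescence read at 386/447 nm.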
# Tb PFK inh-1: qHTS Assay to Find Inhibitors of T. brucei phosphofructokinase; ATP-dependent 6-phosphofructokinase (Trypanosoma brucei brucei), O15648; T. brucei PFK, ADP-Glo luminescence; Potency, µM (top dose mostly 57.5 µM), usual class: inhibitors; hit rate 0.17% among 330,000; note: nearly all actives have a fitted effect of over 60% in size
#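 Compounds were pin-transferred as a titration series up to 57 uM into substrate buffer (0.5 mM F6P, 0.1 mM ATP, pH 8.0), then 1.25 nM PFK was added and reactions ran 45 min before ADP-Glo detection.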
# Pin1 inhibitor: qHTS Assay to Find Inhibitors of Pin1; Peptidyl-prolyl cis-trans isomerase NIMA-interacting 1 (Homo sapiens), Q13526; Potency, µM (doses to about 115 µM), hits mostly inhibitors; hit rate 0.009% among 390,000; Pin1 FP peptide displacement, HiFluor488, 10 min; active = well fitted inhibition curve with a large enough effect in the polarisation, with a control signal flat, not every such curve was filed as active; inconclusive = small, poorly fitted or top-dose-only effect, or effect the other way, or a change in a side signal; inactive = no such curve, though single readings can be large or run the other way; the % refers to the polarisation
# TbPFK ATP: Tb PFK orthogonal confirmatory assay using ATP depletion (Kinase-Glo Plus) as an alternative measure of Tb PFK activity: Hit Validation; shares compounds with Tb PFK inh-1; Tb PFK enzyme, ATP depletion, Kinase-Glo Plus luminescence; Potency, µM (titrated, usually from 57.5 µM); hit rate 47% among 1,100; AID 504636, 2011; calls by dose curve; note: nearly all actives have a fitted effect of over 60% in size
# Tb PFK inh-2: Inhibitors of T. brucei phosphofructokinase: Hit Validation; Potency, µM (series often up to 57.5 µM), hits mostly inhibitors; purified T. brucei PFK, ADP-Glo luminescence, 45 min; hit rate 41% among 1,100; shares compounds with Tb PFK inh-1; note: nearly all actives have a fitted effect of over 60% in size
# Numbers stand for hits; - = inactive; ? = inconclusive; . = not tested or not shown; [ ] = dose if it differs, or a comment. This is a sample that favours compounds with a hit; in the whole collection about 3.1% have one here. Unless noted, calls come from the whole dose curve; as a rule, active = well fitted curve in the direction sought with a large enough effect; inconclusive = small, poorly fitted or top-dose-only effect, or another doubt; inactive = no such curve, though single readings can be large; an effect the other way counts as inactive or inconclusive.
SMILES,PLK1 PBD block,TDP1 block,VDR inhibitor,S-ASM inh,Tb PFK inh-1,Pin1 inhibitor,TbPFK ATP,Tb PFK inh-2
O=C(O)CC1S/C(=N/N=C/c2ccc(-c3ccccc3[N+](=O)[O-])o2)NC1=O (centres undefined),-,?,79µM,-,?,?,-,?
CC(C)(O)C1O[C@H]2CC[C@@]3(C)[C@@](O)(CC[C@H]4Cc5c([nH]c6ccccc56)[C@@]43C)C2=CC1=O (some centres undefined),.,-,-,.,.,.,.,.
CC1C(=O)OC2O[C@]3(C)CC[C@H]4C(C)CCC1[C@]24OO3 (some centres undefined),.,-,-,.,.,.,.,.
CCc1nnc(NC(=O)CCc2nc(C3=CCN(C)CC3)no2)s1,-,-,-,-,-,-,.,.
Cc1ccc(C(=O)c2cn(CC(=O)Nc3ccc(C(C)C)cc3)c3nc(C)ccc3c2=O)cc1,.,-,-,.,.,-,.,.
O=c1c(OC2OC(CO)C(O)C(O)C2O)c(-c2ccc(O)c(O)c2)oc2cc(O)cc(O)c12 (centres undefined),-,-,-,-,12µM,-,8.49µM,4.26µM
Cc1cc([N+](=O)[O-])nn1CCCC(=O)Nc1sc2c(c1C(N)=O)CCCC2,4.74µM,-,31.6µM,-,?,-,26.9µM,23.9µM
CCN1CCN(C(=S)c2ccc(O)cc2)CC1,4.7µM,-,79µM,-,13µM,-,6.7µM,24µM
Cc1ccc(C)c(-n2sc3ccc(F)cc3c2=O)c1,2.1µM,-,20µM,-,3µM,-,19µM,17µM
Cc1cc(C)cc(OCCOc2cccc(C=C3C(=O)NC(=O)NC3=O)c2)c1,6µM,79µM,?,-,-,-,.,.
CCCc1cc2c(n1CCO)C(C)C1CN(C(=O)c3ccccc3)C(C)(C(=O)OC)C21 (centres undefined),.,-,.,.,.,.,.,.
CC(CS(=O)(=O)c1ccc2c(c1)NC(=O)CS2)C(=O)NCc1ccccc1Cl (centres undefined),?,8.91µM,-,-,13.5µM,?,1.69µM,1.9µM
CN1C(=O)COc2c(C(=O)N[C@@H]3CN4CCC3CC4)cc(Cl)cc21,.,-,-,.,.,.,.,.
CC(C)[C@H](NC(=O)[C@H](CCC(=O)O)NC(=O)[C@H](Cc1ccccc1)NC(=O)[C@H](C)NC(=O)[C@@H](N)Cc1ccc(O)cc1)C(=O)N[C@H](C(=O)NCC(N)=O)C(C)C,.,-,-,.,.,.,.,.
COc1ccc(/C=C/C(=O)N2CC3C[C@@H](C2)Cn2c3cccc2=O)cc1OC,.,-,-,.,.,.,.,.
CC(=O)Oc1ccc2c3c1OC1[C@@H](OC(C)=O)C=C[C@H]4[C@H](C2)N(C)CC[C@]314 (some centres undefined),.,.,-,.,.,.,.,.
O=C1c2ccccc2C(=O)N1/N=C/c1ccc(O)c(O)c1O,13.4µM,?,79.4µM,-,19µM,.,10.7µM,26.9µM
C[C@@H]1OC=C2[C@@H](O)[C@H]3O[C@H]3C(=O)[C@@]23[C@H]1[C@H]1C2=C([C@@H](O)[C@H]4O[C@@H]4C2=O)[C@@H]3O[C@@H]1C,.,-[21 µM],.,.,.,.,.,.
O=S(=O)(c1ccc2nc(COc3ccc(Cl)cc3Cl)[nH]c2c1)N1CCOCC1,-,-,-,?,?,-,?,?
CCOC(=O)[C@]12Cc3ccccc3[C@H]1N(C)C(=O)c1cc(OC)ccc12,13µM,.,.,.,.,.,.,.
CCC(=O)c1ccc(OC)c(OC)c1,-,-,-,-,-,-,.,.
N#Cc1ccc(NC(=O)CCNC(=O)c2ccco2)cc1Cl,-,-,-,-,-,-,.,.
Cc1c(C(=O)OCc2ccccc2)[nH]c2c1C(=O)CC(c1ccco1)C2 (centres undefined),?,?,-,-,?,-,?,?
c1cc(CN2CCC3(CCNCC3)CC2)ccn1,.,.,-,.,.,.,.,.
CC(=O)OC[C@]12C[C@H](OC(=O)CC(C)C)C(C)=C[C@H]1O[C@H]1[C@H](O)[C@@H](OC(C)=O)[C@@]2(C)[C@]12CO2,.,-,-,.,.,.,.,.
SMILES,PLK1 PBD block,TDP1 block,VDR inhibitor,S-ASM inh,Tb PFK inh-1,Pin1 inhibitor,TbPFK ATP,Tb PFK inh-2
Cc1cccc(Cn2c(SCc3ccc(C(=O)NC4CCCCC4)cc3)nc3cccnc32)c1,.,-,-,.,.,-,.,.
CCNc1nc(NCC)n2c(SCC(=O)Nc3ccc(OC(F)F)cc3)nnc2n1,-,.,-,.,7.6µM,-,5.4µM,8.5µM
CCOC(=O)[C@]12Cc3ccccc3[C@H]1N(C(C)C)C(=O)c1cc(OC)ccc12,7.5µM,.,.,.,.,.,.,.
CN1C(=O)/C(=C/c2cccn2-c2ccc3ccccc3c2)C(=O)NC1=S,0.53µM,-,45µM,-,-,.,.,.
Cc1ccc(/C=C2/NC(=O)N(Cc3ccc(Br)cc3)C2=O)o1,-,-,?,-,15µM,-,?,?
O=c1c2cc(F)ccc2sn1-c1ccc(F)cc1,3.4µM,-,18µM,-,7.6µM,-,?,?
CCOC(=O)c1ccc(N2C(=O)c3n[nH]c(-c4cccs4)c3C2c2ccc(Cl)cc2Cl)cc1 (centres undefined),.,-,-,.,.,?,.,.
Oc1ccc(/C=N/NC(=S)Nc2cccnc2)c(O)c1O,6.7µM,.,50.1µM,-,?,?,3.01µM,7.57µM
CCOc1ccc(CN(CCc2ccc3c(c2)OCO3)Cc2cc(OC)ccc2O)cc1,.,-,-,.,.,-,.,.
CCN(CC)C(=O)c1ccc(NC(=O)c2cccc(S(=O)(=O)N3CCN(C)CC3)c2)cc1,-,-,-,-,-,-,.,.
CCOC(=O)[C@]12Cc3cc(OC)ccc3[C@H]1N(Cc1ccccc1)C(=O)c1cc(F)c(F)cc12,-,.,-,-,.,-,.,.
CC(=O)N(C)Cc1ccc(C(=O)CCl)cc1,5.3µM,-,-,-,?,-,2.4µM,3µM
O=C(CC[N+](=O)[O-])OCC1OC(O)C(OC(=O)CC[N+](=O)[O-])[C@@H](OC(=O)CC[N+](=O)[O-])C1OC(=O)CC[N+](=O)[O-] (some centres undefined),.,-,-,.,.,.,.,.
CC(C)C(C(=O)O)N1C(=O)/C(=C/C=C/c2ccco2)SC1=S (centres undefined),2.99µM,?,-,-,?,?,8.49µM,21.3µM
